Compound activity: PubChem BioAssay, National Center for Advancing Translational Sciences (NCATS)
A selection: hits, their analogues and other compounds. The true share with any hit is near 7.4%.
NPC1 promoter act: NPC1 promoter activation. Huh7 NPC1 promoter luciferase reporter, 24 h. Potency, µM (doses to about 9.22 µM), without a hit: top-dose activation, most hits filed as activators. 320,000 compounds, 2.4% hits. AID 485313; note: % of control where 0% means no effect; nearly all actives have a fitted effect of over 60% in size
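Compounds in DMSO were transferred onto Huh7 NPC1-luciferase reporter cells pre-incubated 2 h; after 24 h at 37 °C, Amplite reagent was dispensed and luminescence recorded 10 min later.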
SMN2 splice enh: increases expression of the SMN2 splice variant; 210,000 compounds, 2.8% hits; HEK293 SMN2-luciferase splicing reporter, luminescence, 30-36 h; Potency, µM (titrated, usually from 46.1 µM), inactives show at the highest dose activity change, positive = activation, usual class: activators; AID 1458; note: % of control where 0% means no effect; nearly all actives have a fitted effect of over 55% in size
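HEK293 cells carry an SMN2 minigene-luciferase reporter in which exon 7 inclusion puts luciferase in frame. Cells were seeded at 2000 cells/well, attached for 10-12 hours, then exposed to compounds for 30-36 hours at 37C before ONE-Glo luminescence.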
p53 reactivation: re-activators of mutant p53. H1299 p53-A138V BP100-luciferase reporter, luminescence, 24 h. Potency, µM (top dose mostly 92.2 µM), inactives show at the highest dose activity change, positive = activation, usual class: activators. 320,000 compounds, 0.063% hits; note: % of control where 0% means no effect; nearly all actives have a fitted effect of over 45% in size
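p53-null H1299 cells stably carrying temperature-sensitive p53-A138V and a BP100-luciferase reporter were pinned with compounds (4-point, 1:5 series) and held 24 hrs at 37 deg C. Luminescence was read 10 min after detection reagent.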
FLuc counter: inhibits or activates purified firefly luciferase, miR-21 counter-screen; 360,000 compounds, 6.9% hits; P08659; Potency, µM (top dose mostly 57.5 µM), for inactives: at the top dose activity change, negative = inhibition, most hits filed as inhibitors; purified FLuc, Km substrates, luminescence inhibition;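 note: plate controls were vehicle for no effect and reference inhibitor for full effect; nearly all actives have a fitted effect of over 55% in size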
Target sequence (P08659 whole entry, looked up): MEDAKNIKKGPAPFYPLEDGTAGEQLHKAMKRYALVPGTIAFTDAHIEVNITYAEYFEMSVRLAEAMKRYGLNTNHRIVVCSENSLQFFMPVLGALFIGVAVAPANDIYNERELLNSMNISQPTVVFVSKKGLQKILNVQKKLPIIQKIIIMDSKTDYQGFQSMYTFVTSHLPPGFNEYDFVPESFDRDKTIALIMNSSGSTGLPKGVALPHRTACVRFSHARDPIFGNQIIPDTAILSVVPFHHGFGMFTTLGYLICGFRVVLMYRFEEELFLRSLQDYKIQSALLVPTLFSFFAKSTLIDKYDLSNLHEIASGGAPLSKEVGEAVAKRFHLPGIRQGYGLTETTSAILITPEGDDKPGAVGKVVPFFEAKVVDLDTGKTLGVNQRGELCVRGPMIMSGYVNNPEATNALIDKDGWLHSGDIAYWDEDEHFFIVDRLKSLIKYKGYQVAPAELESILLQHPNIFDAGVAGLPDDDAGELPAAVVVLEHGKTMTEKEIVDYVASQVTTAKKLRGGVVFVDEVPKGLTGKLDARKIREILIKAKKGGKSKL
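Purified P. pyralis luciferase, 10 nM final, with Km-level 10 uM D-luciferin and 10 uM ATP in 50 mM Tris acetate pH 7.5, 10 mM Mg acetate, 0.01% Tween-20, 0.05% BSA; 6-point qHTS titration about 60 µM downward; luminescence read.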
Rab9 promoter act: Rab9 promoter activation; 320,000 compounds, 2.8% hits; Potency, µM (series often up to 9.22 µM), for inactives: at the highest dose activation, negative = inhibition, usual class: activators; Huh7 Rab9 promoter-luciferase reporter, luminescence, 24 h; note: % of control where 0% means no effect; nearly all actives have a fitted effect of over 60% in size
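Measured in stably transfected Huh7 cells bearing a Rab9 promoter–luciferase construct: 24 h compound treatment at 37 °C, followed by luminescence detection.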
ELG1 genotoxic: induces genotoxicity in HEK293T cells with luciferase-tagged ELG1. HEK293T ELG1-luciferase reporter, luminescence, 16 h. Potency, µM (doses to about 46 µM), inactives show top-dose activity change, positive = activation, most hits filed as activators. 330,000 compounds, 1.3% hits; note: % of control where 0% means no effect; nearly all actives have a fitted effect of over 60% in size
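ELG1-luciferase HEK293T cells, 2,000/well; compound pinned in; 16 hr, 37 °C, 5% CO2; ONE-Glo, 30 min RT; luminescence on CCD imager.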
* marks the source's active call; other numbers are inactive results; ? = inconclusive; · = no result shown; [ ] = remark or other dose. Calls come from the whole dose curve; as a rule, active = well fitted curve in the direction sought with a large enough effect; inconclusive = small, poorly fitted or top-dose-only effect, or another doubt; inactive = no such curve, though single readings can be large; an effect the other way counts as inactive or inconclusive. Potency is the fitted concentration of half-maximal effect.

SMILES | NPC1 promoter act | SMN2 splice enh | p53 reactivation | FLuc counter | Rab9 promoter act | ELG1 genotoxic
COc1ccc(-c2nc3ccccc3s2)cc1NC(=O)c1ccc(F)cc1 | · | -6% | · | -1% | · | ·
COc1cc2c(cc1OC)CN(C(=O)C1CCCN(C(=O)c3ccc(Cl)cc3)C1)CC2 (stereo not given) | 3% | · | -5% | 0% | -3% | -2%
O=C(Nc1ccc2oc(-c3ccccc3F)nc2c1)c1ccc2c(c1)OCCO2 | 14% | -39% | -1% | 6.7µM* | 21% | -16%
COc1ccc2cc(-c3cc(C(=O)OCC(=O)NC4CCS(=O)(=O)C4)c4ccccc4n3)ccc2c1 (stereo not given) | 0.63µM* | 1.1µM* | ? | 0.48µM* | 0.5µM* | ?
CC1=NN(c2ccccc2)C(=O)/C1=C\c1cc(C)n(C)c1C | 14% | · | 4% | 7.6µM* | 4% | -7%
O=C(O)c1ccc(S(=O)(=O)c2ccc(Sc3ccc(C(=O)O)c(C(=O)O)c3)cc2)cc1 | -7% | 13% | -1% | 11µM* | -8% | 0%
CCOC(=O)c1sc2nc(NC(=O)C3CC3)sc2c1C | ? | 5% | 15% | -15% | ? | ?
CN(C)S(=O)(=O)c1cccc(NC(=O)c2ccc(S(=O)(=O)N3CCCCC3)cc2)c1 | -1% | · | -5% | 5% | 0% | -3%
COc1cccc(NC(=O)c2cnn(-c3ccccc3)c2C)c1 | ? | · | -26% | 1.5µM* | 13µM* | 1.8µM*
Cc1ccccc1OCC(=O)Nc1ccccc1N1CCC(C)CC1 | -1% | -9% | 10% | -8% | -4% | -5%
CN(C)c1ccc(CNc2ncc(Br)cc2Br)cc1 | 19% | 17% | 24% | 19µM* | 7% | 11%
Cc1cc(C)nc(N/N=C/c2cc3c(cc2[N+](=O)[O-])OCO3)n1 | 0% | 13% | -4% | -7% | 0% | 10%
COc1ccc(-c2ccc(SCC(=O)N3CCOCC3)nn2)cc1 | 20% | 9% | 7% | 11µM* | 0% | 5%
NNC(=O)c1cccc(COc2cccc(Br)c2)c1 | ? | ? | 4% | ? | ? | 12%
Cc1cc(C)n2c(Br)c(CSc3nc4ccccc4s3)nc2n1 | ? | 11µM* | ? | ? | ? | ?
Cc1nc2sc(-c3ccccc3)cc2c(=O)n1/N=C/N(C)C | 2.5µM* | 11µM* | 5% | 19µM* | 2.8µM* | ?
Cc1ccc(CNc2ccc(-c3nc(-c4ccccn4)no3)cc2[N+](=O)[O-])cc1 | · | · | · | -17% | · | ·
Cc1ccccc1Nc1nnc(SCC(=O)N(C)C2CCS(=O)(=O)C2)s1 (stereo not given) | -2% | 5% | -8% | -11% | 0% | -1%
CN(C)c1ccc(NC(=O)/C=C/c2c(Cl)cccc2Cl)cc1 | 11% | ? | ? | 8.5µM* | 25% | 5%
CC(NC(=O)C(C)N1c2cccc3cccc(c23)S1(=O)=O)c1ccccc1 (stereo not given) | -3% | · | -8% | 0% | 1% | -14%
COc1ccc(-c2nnc(-c3ccc(C)cc3)o2)cc1 | 1.6µM* | · | ? | 1.9µM* | ? | ?
COc1ccccc1/C=C/C=N/n1c(-c2ccncc2)n[nH]c1=S | -4% | 15% | 3% | 12µM* | 2% | 3%
COc1cc(NS(=O)(=O)c2ccc(NC(=S)NC(=O)c3ccc(F)c(F)c3)cc2)nc(OC)n1 | 2% | · | 0% | -1% | 0% | 3%
O=C(Nc1nc(-c2ccccn2)cs1)C12CC3CC(CC(O)(C3)C1)C2 | 2.2µM* | 11µM* | 0% | 6.7µM* | 3.2µM* | ?
Cc1ccc(SCC(=O)Nc2cccc(NC(=O)c3ccco3)c2)cc1 | -1% | -15% | 7% | 19µM* | 4% | -3%
SMILES | NPC1 promoter act | SMN2 splice enh | p53 reactivation | FLuc counter | Rab9 promoter act | ELG1 genotoxic
CS(=O)(=O)c1ccc2nc(NC(=O)C3CCCO3)sc2c1 (stereo not given) | -1% | · | 5% | -2% | 1% | 3%
Cc1ccc(Nc2c(-c3ccc(N4CCOCC4)cc3)nc3c(C)cccn23)cc1 | · | 6% | · | -15% | · | ·
O=C(CNc1ccccc1)c1ccc([N+](=O)[O-])cc1 | 7% | 13% | 13% | 0% | -3% | 1%
Cc1ccc(Nc2nc3ccccc3n3cnnc23)cc1Cl | ? | · | 8% | ? | 23% | 3%
CCN[C@@H]1C[C@H](N)[C@H](O[C@H]2OC(CN)=CC[C@H]2N)[C@@H](O)[C@H]1O[C@H]1OC[C@@](C)(O)[C@@H](NC)[C@@H]1O | · | -3%[20.6 µM] | · | · | · | ·
CCc1ccc(-c2nc(CSCC(=O)NCc3ccco3)c(C)o2)cc1 | -15% | -85% | -2% | 24µM* | -16% | -6%
COc1ccc(NC(=O)C2CCN(c3cc(C)nc4c(-c5ccc(Cl)cc5)c(C)nn34)CC2)cc1 | · | -1% | · | -8% | · | ·
Cc1cccc(Cn2cccc2CNS(=O)(=O)c2ccc(C)c(C)c2)c1 | · | · | · | 0% | · | ·
COc1cccc2oc3cc(C#Cc4ccccn4)ccc3c(=O)c12 | 2.5µM* | · | 16% | 4.8µM* | 3.2µM* | 19%
O=C(/C=C/c1ccccc1Cl)Nc1ccccc1 | ? | · | ? | 0.76µM* | 0.45µM* | ?
O=C(NCCCc1ccccn1)C1CCC(=O)N(Cc2cccc(F)c2)C1 (stereo not given) | 7% | · | 8% | 0% | 2% | 2%
CCOC(=O)c1ccc(NC(=O)C2=C(C)C(=O)OC23CCN(C(C)=O)CC3)cc1 | · | · | · | -5% | · | ·
NS(=O)(=O)c1ccc(N=Nc2ccc(O)c3ncccc23)cc1 | -40% | · | 22% | ? | -32% | ?
Cc1nc2ccc(S(=O)(=O)N(C)CC(=O)Nc3cccc(C(F)(F)F)c3)cc2s1 | · | 1% | · | 3% | · | ·
CC(C)CC(=O)Nc1ccc(-c2nnn(CC(=O)NCc3ccco3)n2)cc1 | ? | ? | 7% | 11µM* | ? | ?
Cc1cccc(OCC(=O)N2CCC(c3ccccc3)C2)c1 (stereo not given) | 3.2µM* | 16µM* | ? | 13µM* | 2.8µM* | 21µM*
Cc1ccccc1OC[C@H](O)CO | · | -9%[20.6 µM] | · | · | · | ·
CNc1oc(/C=C/c2cc(OC)c(OC)c(OC)c2)nc1C#N | · | 14% | · | -1% | · | ·
COc1ccccc1CCNC(=O)C(=O)c1cn(CC(=O)N2CCOCC2)c2ccccc12 | 15% | · | 16% | 24µM* | 18% | 10%
CN(CC(=O)Nc1ccc(Cl)c(C(F)(F)F)c1)C(=O)CCCNC(=O)c1ccc(Cl)cc1 | 13% | · | ? | 19µM* | 5% | -2%
CCc1ccc(C(=O)NNC(=O)CN2C(=O)NC3(CCCC3)C2=O)cc1 | -4% | · | 1% | 15µM* | 0% | 5%
COC(=O)c1ccc(NC(=O)CSc2nc3ccc(OC)cc3[nH]2)cc1 | · | -15% | · | -7% | · | ·
CC(C)c1nc(SCC(=O)Nc2ccc(C(=O)O)cc2)c2c3c(sc2n1)CCCC3 | -2% | · | 2% | 27µM* | -1% | 9%
CCOc1ccc(-c2nc(CSCC(=O)NCC3CCCO3)c(C)o2)cc1 (stereo not given) | 0% | · | 5% | 17µM* | 3% | 0%[9.26 µM]
